Laboratory results taken from PubChem BioAssay (NCI).
About 79,000 compounds went through this panel and 15% of them were active in at least one assay; those are over-represented in the sample as a whole. Rule as the data show it: active = growth inhibition above about 70%; inactive = the rest.

Assays:
[1] = NCI Yeast Anticancer Drug Screen. Data for the rad50 strain (AID 155);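 also: 0% = growth of vehicle-only cultures of the same strain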; settings: S. cerevisiae rad50 strain growth inhibition; at 50.0 µM; hits give high values
Outline: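 Vehicle-treated cultures provide the reference for the growth inhibition reported for compound-exposed, repair-deficient yeast.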

[2] = NCI Yeast Anticancer Drug Screen. Data for the mec2-1 strain (AID 157); settings: S. cerevisiae mec2-1 strain, at 50.0 µM, hits give high values
Outline: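 Vehicle-treated cultures served as reference for growth inhibition of compound-exposed mec2-1 yeast.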

[3] = NCI Yeast Anticancer Drug Screen. Data for the mlh1 rad18 strain (AID 175); settings: S. cerevisiae mlh1 rad18 strain growth inhibition; at 50.0 µM; hits give high values
Outline: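 Vehicle-treated cultures served as the reference for growth inhibition in a yeast strain carrying DNA damage repair alterations exposed to each compound.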

Measured: growth inhibition

Cc1ccccc1NC(=S)Nc1ccccn1
inactive: [1] 22% | [2] -0.3% | [3] 10.3%

CCCCCCC(C/C=C\CCCCCCCC(=O)OC)OC(C)=O (stereo not drawn)
inactive: [1] -10.2% | [2] -16.7% | [3] -4.5%

CCOC(=O)c1c(N)sc2c1CCN(Cc1ccccc1)C2
inactive: [1] 39.4% | [2] 17.8% | [3] 21.9%

CCCCCCCCCCCCOc1ccccc1
inactive: [1] 6.15% | [2] -14.3% | [3] 7.6%

O=[N+]([O-])c1cccc(S(=O)(=O)OCCOc2ccccc2)c1
inactive: [1] 30.7% | [2] 4.15% | [3] 17.6%

COc1cc(/C=C2\CN(C)C(=O)C2=O)ccc1O
inactive: [1] -11.7% | [2] -27.2% | [3] -12.2%

O=C(O)c1ccc(NCn2c(=S)[nH]c3ccccc32)cc1O
inactive: [1] -7.6% | [2] -42.5% | [3] -16.2%

COc1ccc(-c2cc(=O)c3c(O)cc(C)cc3o2)cc1OC
inactive: [1] -23.9% | [2] -25.6% | [3] -21.6%

Cc1ccc(S(=O)(=O)N2CCC(O)(c3ccccc3)CC2)cc1
inactive: [1] -3.05% | [2] -36.3% | [3] -2.7%

CCN(CC)c1ccc(N=Cc2ccccc2S(=O)(=O)O)cc1
inactive: [1] 0.9% | [2] -11.4% | [3] 34%

COc1cccc(/C=C/C(=O)c2ccc(Cl)cc2)c1OC
inactive: [1] 27% | [2] 30.1% | [3] 16.2%

CCOc1cccc(/C=C2\N=C(c3ccccc3)OC2=O)c1
inactive: [1] 4.35% | [2] 25% | [3] 10.9%

Cc1ccc(/C=N/N2C(=O)c3ccccc3C2=O)cc1
inactive: [1] -28.9% | [2] -43.1% | [3] -37.9%

CC12CC3CC(C(Cl)C(=O)O)(C1)CC(C(Cl)C(=O)O)(C3)C2 (stereo not drawn)
inactive: [1] 52.1% | [2] 14.5% | [3] 46.6%

O=c1oc(-c2ccc(Cl)cc2)nc2cc(Cl)ccc12
inactive: [1] -20.6% | [2] -14.7% | [3] -20.8%

C(=N\n1cnnc1)/c1ccc2c(c1)CCC2
inactive: [1] -21.6% | [2] -34.5% | [3] -20.4%

C[N+]12OC3CC1C1OC1C2C3 (stereo not drawn)
inactive: [1] -4.55% | [2] -9.4% | [3] 25.4%

CC(=O)C1=CCC2C3CC(C)=C4CC(O)CCC4(C)C3CCC12C (stereo not drawn)
inactive: [1] 24.9% | [2] -1.15% | [3] -2.95%

CC(C)C(C(=O)c1ccccc1)c1ccccc1 (stereo not drawn)
inactive: [1] -0.3% | [2] -10.1% | [3] -3.55%

O=C(Cc1nc2ccccc2[nH]c1=O)N/N=C/c1ccc2c(c1)CCC2
inactive: [1] -30.2% | [2] -28.6% | [3] -37.4%

CC(/C=N/N1C(=O)c2ccccc2C1=O)c1ccccc1 (stereo not drawn)
inactive: [1] 12.8% | [2] -11.6% | [3] -10.8%

COc1ccc(CNc2ccccn2)cc1
inactive: [1] 10.9% | [2] 13.5% | [3] 40.2%

CC1=NN(c2ccccc2)C(=O)C1C(=O)c1ccccc1 (stereo not drawn)
inactive: [1] 22.2% | [2] -3.65% | [3] 14%

CSc1sc2cc([N+](=O)[O-])ccc2[n+]1C
inactive: [1] -0.4% | [2] -7.6% | [3] 55.4%

CC1(O)CC2CC1C(C(=O)O)C2C(=O)O (stereo not drawn)
inactive: [1] -0.85% | [2] -27.6% | [3] -15.1%

C=CN1C(=O)N(C=C)C(C)(CC(C)C)C1=O (stereo not drawn)
inactive: [1] 3.6% | [2] -5.55% | [3] 15.8%

CCN(CC)c1cc(C(C)(C)C)cc(C(C)(C)C)c1
inactive: [1] 0.45% | [2] -21.5% | [3] -11.1%

N#C/C(=C1C=C/C(=N/O)C(Br)=C/1)c1ccccc1
inactive: [1] 50.1% | [2] 13.2% | [3] 22%

CC1=NN(c2ccccc2)C(=O)C1CCC#N (stereo not drawn)
inactive: [1] 10.6% | [2] -12.9% | [3] 31.4%

CCCCCCCCCCCCCCCC(C)(C)O
inactive: [1] -29% | [2] -27.6% | [3] 5.1%

C=CCCCCCCCCC(=O)Cl
inactive: [1] 33.9% | [2] 3.35% | [3] 11.1%
